Bioassay records as filed in PubChem.
D2 PAM-1: Beta-Arrestin HTS for Positive Allosteric Modulators of the Human D2 Dopamine Receptor: Potentiators. hit rate 0.23% among 360,000. AID 624464, 2012. potentiation, % (no concentration beside the values). DiscoveRx D2 beta-arrestin cells, luminescence, 90 min; 100% = 57 uM dopamine signal; in the data active means potentiation above about 50%
Target sequence (P14416 whole entry, looked up): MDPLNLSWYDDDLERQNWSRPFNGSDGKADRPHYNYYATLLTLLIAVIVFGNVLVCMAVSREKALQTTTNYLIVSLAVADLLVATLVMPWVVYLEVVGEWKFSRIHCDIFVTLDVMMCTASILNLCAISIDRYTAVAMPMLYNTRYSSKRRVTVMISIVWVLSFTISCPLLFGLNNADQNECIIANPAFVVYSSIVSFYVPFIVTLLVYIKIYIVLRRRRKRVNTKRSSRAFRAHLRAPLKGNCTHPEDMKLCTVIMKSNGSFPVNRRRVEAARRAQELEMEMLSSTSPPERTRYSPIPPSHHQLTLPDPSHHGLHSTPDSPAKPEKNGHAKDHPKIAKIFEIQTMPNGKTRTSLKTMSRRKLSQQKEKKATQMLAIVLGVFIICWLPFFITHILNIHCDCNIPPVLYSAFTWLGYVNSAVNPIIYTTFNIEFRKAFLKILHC
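PathHunter D2 cells, attached overnight at 37 deg C, received compound in DMSO plus dopamine at EC20 (50 nM final) for 90 min at 37 deg C. Beta-arrestin recruitment was read as luminescence after 1 h with detection reagent at ambient temperature.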
D2 PAM-2: HTS Assay for Positive Allosteric Modulators of the Human D2 Dopamine Receptor: Primary Screen for Potentiators. potentiation, % at 10 µM. HEK293 T-REx D2, calcium flux, EC20 dopamine potentiation. AID 485347, 2010. D(2) dopamine receptor (Homo sapiens), P14416. hit rate 0.34% among 340,000;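 active means potentiation over 3 SD above the plate norm, cut at about 30% in these data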; further: 0% is about no effect
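Using a no-wash calcium dye in inducible, force-coupled HEK293 Trex cells expressing D2, we tracked fluorescence each second for 180 s after compound, then for 180 s after EC20 dopamine to detect augmented signalling.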
D2 ag-1: HTS Assay for Allosteric Agonists of the Human D2 Dopamine Receptor: Primary Screen for Agonists. HEK293 T-REx D2 cells, calcium flux agonist mode. hit rate 0.53% among 340,000. activation, % at 2 µM. AID 485358, 2010. D(2) dopamine receptor (Homo sapiens), P14416;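 active means activation over 3 SD above normal in the single-dose calcium agonist read, cut at about 30% in these data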; further: 0% is about no effect
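Tetracycline-induced HEK293 Trex cells with D2 receptor force-coupled to calcium signaling, plated overnight at 30 C and loaded with no-wash calcium dye. Calcium flux read kinetically for 180 s after compound addition; responses flag agonists.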
D2 antag: HTS Assay for Allosteric Antagonists of the Human D2 Dopamine Receptor: Primary Screen for Antagonists | D(2) dopamine receptor (Homo sapiens), P14416 | HEK293 TREx D2 cells, calcium flux, dopamine EC80 | inhibition, % at 10 µM | hit rate 2% among 340,000; in the data active means inhibition above about 30%; inactive means below that, where a call was filed; further: 0% is about no effect
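Measurement of antagonist activity uses fluorescent calcium dye in inducible HEK293 T-REx D2 cells: 10 s baseline, compound addition with 180 s read, EC80 dopamine addition with a further 180 s read.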
D2 ag-2: Beta-Arrestin HTS for Positive Allosteric Modulators of the Human D2 Dopamine Receptor: Agonists; hit rate 0.084% among 360,000; D(2) dopamine receptor (Homo sapiens), P14416; DiscoveRx PathHunter D2 beta-arrestin, luminescence, 90 min; 100% = 57 uM dopamine signal; AID 624465, 2012; activation, % (concentration not given with the values); in the data active means activation above about 40%
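Agonist mode: compounds alone added to overnight-plated D2 PathHunter cells for 90 min at 37 C, with 57 uM final dopamine (EC100) defining full response. Beta-arrestin recruitment detected by chemiluminescent reagent, read after 1 h at ambient temperature.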
* hit, by the source's call; x = not tested or not shown. Hits are enriched below; roughly 2.4% of the tested compounds scored in any of these assays.

SMILES	D2 PAM-1	D2 PAM-2	D2 ag-1	D2 antag	D2 ag-2
O=C(Cn1nc(CNc2ccc(Cl)cc2)[n+]2c1CCCCC2)c1ccccc1	-11	-14	-1	7	-3
CSc1cccc(NC(=O)C2CCCN(S(=O)(=O)c3cnc[nH]3)C2)c1 (stereo not given)	6	-19	0	31*	-3
Cc1cc(NS(=O)(=O)c2ccc(NC(=O)c3ccc([N+](=O)[O-])s3)cc2)nc(C)n1	60*	x	x	x	12
Cn1cc(S(=O)(=O)c2ccc(Cl)cc2)c(=O)c2cc(F)c(N3CCCCCC3)cc21	x	-7	1	x	x
Clc1ccc(SCCOCCN2CCc3ccccc3C2)cc1	-8	-23	0	50*	-3
CCOC(=O)c1c(C)n(C)c2ccc(OC)c(NC(=O)CCN3CCC(Cc4ccccc4)CC3)c12	-16	-32	0	91*	-3
Cc1ccc(N=Cc2c(O)c3ccccc3n(C)c2=O)cc1	-4	0	1	12	2
CCCN1CCN(CCCNC(=O)Cn2c(-c3cccs3)cc3ccccc32)CC1	x	-8	3	x	x
C/C(=N\NC(=O)c1nnn(-c2nonc2N)c1-c1cccs1)c1ccc(C)cc1	1	7	8	11	-9
Cc1ccc2cc(C#N)c(SCC(=O)NCC3CCCO3)nc2c1 (stereo not given)	-33	0	-1	6	-4
Cc1cc(C)c(NC(=O)C(C)Sc2nnc(-c3ccco3)n2-c2ccccc2)c(C)c1 (stereo not given)	x	7	0	10	x
COC(=O)CC(NC(=O)c1ccco1)c1cccc2ccccc12 (stereo not given)	-10	10	0	8	-1
CCCN1CCN(CCCNC(=O)c2ccc3c(c2)sc2nc(-c4ccc(C)cc4)cn23)CC1	x	-8	1	x	x
Cc1nnc(SCC(=O)Nc2nccs2)s1	7	10	-1	34*	0
COc1ccccc1C1CCN(Cc2ccc3ccccc3c2)CC1	-16	-32	-1	85*	-2
Cc1ccccc1NC(=O)c1cccc2c(=O)c3c([nH]c12)CCCC3	x	5	3	x	x
CSC1=NSC2=NC(=O)/C(=C/c3coc4ccccc4c3=O)C(=N)N12	-7	13	55*	-13	1
NC(=O)c1cc[n+](Cc2ccc([N+](=O)[O-])cc2)cc1	0	11	2	39*	1
COCCNC(=O)CN(C(=O)c1ccc(N2CCCC2)nc1)c1ccc(Cl)cc1	-2	34*	0	4	-4
CC1=C(C(N)=O)C(c2cccnc2)n2nc(SCc3ccccc3Cl)nc2N1 (stereo not given)	1	0	-2	35*	0
Nc1nc(SCC(=O)Nc2ccc(Cl)cc2)[nH]c(=O)c1-c1ccccc1	-29	-22	-1	36*	-2
CNC(=O)Cn1nc(-c2ccc(C)c(S(=O)(=O)N(C)C)c2)c2ccccc2c1=O	-7	38*	-1	-6	-2
CC(C)Cn1cnc2c1c(=O)n(CC(=O)NC(=O)NC(C)(C)C)c(=O)n2Cc1ccccc1	2	31*	0	14	-3
CCCOC(=O)Nc1ccc(C(N)=O)cc1	-5	-5	0	-6	-1
CCN1c2ccccc2-c2nc(SCC(=O)NCc3ccccc3)ncc2S1(=O)=O	x	7	0	x	x
SMILES	D2 PAM-1	D2 PAM-2	D2 ag-1	D2 antag	D2 ag-2
COc1ccccc1-c1nn(-c2ccccc2)cc1C(=O)NCC(c1ccco1)N1CCCC1 (stereo not given)	-4	-27	0	40*	-3
O=C(COC(=O)c1c(F)cccc1F)Nc1ccc2[nH]c(=O)[nH]c2c1	-1	-7	-1	65*	3
Nc1ncccc1OCc1cccc(C(F)(F)F)c1	2	32*	0	-10	5
Cc1ccc(NC(=O)Cn2c(=O)n(Cc3ccc4c(c3)OCO4)c(=O)c3ccc(C(=O)NC4CCCCC4)cc32)cc1	x	21	0	x	x
COCCCN(C(=S)Nc1cccc(Cl)c1)C(C)c1ccncc1 (stereo not given)	-10	0	1	30*	-1
C=CC[N+](C)(C)CCCNC(=O)/C=N/O	-8	-1	-1	62*	-2
CS(=O)(=O)N1CCCC(C(=O)NCCCN2CCC(Cc3ccccc3)CC2)C1 (stereo not given)	-24	-30	1	46*	-1
CCc1ccc(NC(=S)NC2CC3CCCC(C2)N3Cc2cccs2)cc1 (stereo not given)	-29	-25	1	64*	0
O=C(CN1CCN(c2cccc(Cl)n2)CC1)N1CC(O)CO1 (stereo not given)	-8	-3	0	3	0
O=C(Nc1cnc(N2CCN(c3ccccc3)CC2)c(C(=O)O)c1)c1cccs1	x	10	0	x	x
CC(=O)Nc1ccc(OC(=O)c2ccc(Br)c([N+](=O)[O-])c2)cc1	-8	0	0	30*	-2
Cc1oc2c(CN3CCC(C)CC3)c(O)ccc2c(=O)c1-c1ccccc1	-11	-4	-1	44*	-4
CSc1nsc(SCC(=O)Nc2ccc(C(C)=O)cc2)n1	-8	7	0	-18	0
COC(=O)COc1ccc2oc(=O)cc(-c3cc4cccc(OC)c4o3)c2c1	4	1	0	46*	0
C[C@@H]1O[C@@H](Oc2c(-c3ccc(O)c(O)c3)oc3cc(O)cc(O)c3c2=O)[C@H](O)[C@H](O)[C@H]1O	11	x	x	x	-6
CC(=O)C1CCC2C3CCC4=CC(=O)CCC4(C)C3(Br)C(=O)CC12C (stereo not given)	61*	x	x	x	11
CCN(CCCn1c(=S)[nH]c2ncccc2c1=O)c1ccccc1	-6	1	-1	-2	-2
COc1ccccc1N1C(=O)CC(c2ccccc2)CC1=O	-13	12	2	5	-4
NC(=O)c1nn(CC(=O)Nc2cccc(S(=O)(=O)N3CCCCCC3)c2)c(=O)c2ccccc12	-4	21	1	-9	9
O=C(Nc1cccc(S(=O)(=O)N2CCOCC2)c1)c1ccc(N2CCCC2=O)cc1	-1	-12	1	11	0
Cn1c(=O)c2nc(SCC(=O)Nc3cc(Cl)ccc3Cl)n(C)c2n(C)c1=O	x	1	0	x	x
CCC(=O)C1=C(c2ccc(F)cc2)N(C(=O)CC)n2cnnc2S1	x	12	0	x	x
COc1n[nH]c(C(=O)Nc2cc(Cl)ccc2Cl)c1[N+](=O)[O-]	-3	7	0	32*	-7
